# Counter-ions that a name gives are not always drawn.
# Columns and labels:
# [1] = system: Staphylococcus aureus MW2 delta-mecA (mecA-); experiment: normalized GFP fluorescence (growth of mecA- strain) (fraction of control range); higher = more growth of mecA- strain; details: compound concentration: 150 uM; cefoxitin: subinhibitory; fluorescent label: GFP
# Procedure, shortened: (§1)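 Two pre-induced S. aureus MW2 strains, one with the gene labeled by DsRed and one lacking it labeled by GFP, were mixed 1:1 in LB with a subinhibitory antibiotic dose set daily. The mix went at 5 µL/well onto 150 μM compound (1.5% DMSO) in 1536-well plates, single replicate, and grew unshaken 20 h at 37 °C, 90% humidity. DsRed (540/590) and GFP (485/520) values were scaled per plate between single-strain control medians, and plates with high untreated ratios or rows with DsRed/GFP >10 were left out.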
# [2] = system: Staphylococcus aureus MW2 (mecA+); experiment: normalized DsRed fluorescence (growth of mecA+ strain) (fraction of control range); higher = more growth of mecA+ strain; details: compound concentration: 150 uM; cefoxitin: subinhibitory; fluorescent label: DsRed
# Procedure, shortened: as §1
SMILES,normalized GFP fluorescence [1],normalized DsRed fluorescence [2]
CN(C)CCCN1c2ccccc2Sc2ccc(Cl)cc21,-0.00289,1.26
NCC[C@H](O)C(=O)N[C@@H]1C[C@H](N)[C@@H](O[C@H]2O[C@H](CN)[C@@H](O)[C@H](O)[C@H]2O)[C@H](O)[C@H]1O[C@H]1O[C@H](CO)[C@@H](O)[C@H](N)[C@H]1O [Amikacin hydrate],0.412,0.639
NS(=O)(=O)c1cc2c(cc1Cl)N=CNS2(=O)=O,0.373,0.683
CC(C)(S)[C@@H](N)C(=O)O,0.302,1.21
CC1CCC(NC(=O)N(CCCl)N=O)CC1 (configuration not stated),0.55,0.439
CC(=O)Oc1ccc(C(c2ccc(OC(C)=O)cc2)c2ccccn2)cc1,0.399,0.669
CC(=O)O[C@H]1C(=O)[C@@]2(C)[C@H]([C@H](OC(=O)c3ccccc3)[C@]3(O)C[C@H](OC(=O)[C@H](O)[C@@H](NC(=O)c4ccccc4)c4ccccc4)C(C)=C1C3(C)C)[C@]1(OC(C)=O)CO[C@@H]1C[C@@H]2O [Paclitaxel (Taxol)],0.188,0.669
CC(=O)Oc1ccccc1C(=O)O [Aspirin (Acetylsalicylic acid)],0.393,0.803
CC[C@@H](CO)NCCN[C@@H](CC)CO,0.377,0.991
Cc1ccc(N(CC2=NCCN2)c2cccc(O)c2)cc1,0.3,0.634
CC1=C(/C=C/C(C)=C/C=C/C(C)=C\C(=O)O)C(C)(C)CCC1,0.0602,0.671
O=C(O)Cc1ccccc1Nc1c(Cl)cccc1Cl [Diclofenac],0.0393,0.175
NC(=O)N1c2ccccc2C=Cc2ccccc21,0.497,0.792
CCOC(=O)C1=C[C@@H](OC(CC)CC)[C@H](NC(C)=O)[C@@H](N)C1,0.257,0.588
O=C(O)c1cc(-c2ccc(F)cc2F)ccc1O,0.0802,0.298
CN[C@@H]1[C@@H](O)[C@@H](O[C@@H]2[C@@H](O)[C@H](O[C@H]3OC(CN)=CC[C@H]3N)[C@@H](N)C[C@H]2N)OC[C@]1(C)O,0.511,0.916
Cc1ccnc(NS(=O)(=O)c2ccc(N)cc2)n1,0.459,0.528
C[C@@H]1CCN(C(=O)CC#N)C[C@@H]1N(C)c1ncnc2[nH]ccc12,0.325,0.9
CN1Cc2c(N)cccc2C(c2ccccc2)C1 (configuration not stated),0.359,0.781
NC(=O)c1cc[n+](CC2=C(C(=O)O)N3C(=O)[C@@H](NC(=O)[C@@H](c4ccccc4)S(=O)(=O)[O-])[C@H]3SC2)cc1,0.172,1.03
CCOC(=O)[C@H](CCc1ccccc1)N[C@H]1CCCN2CCC[C@@H](C(=O)O)N2C1=O [Cilazapril monohydrate (Inhibace)],0.646,0.59

SMILES,normalized GFP fluorescence [1],normalized DsRed fluorescence [2]
Cn1c(=O)c2nc[nH]c2n(C)c1=O,0.449,0.42
NC(=O)c1ncn([C@@H]2O[C@H](CO)[C@@H](O)[C@H]2O)n1,0.38,0.58
CN1[C@@H]2CC[C@H]1C[C@@H](OC(=O)c1c[nH]c3ccccc13)C2 [Tropisetron],0.528,0.582
Clc1ccc2c(c1)C(N1CCNCC1)=Nc1ccccc1O2,0.114,1.74
CC(=O)OCC(=O)NCCCOc1cccc(CN2CCCCC2)c1 [Roxatidine acetate HCl],0.438,0.76
Cc1cc2c(cc1CC(=O)c1sccc1S(=O)(=O)Nc1onc(C)c1Cl)OCO2,0.251,0.293
CC(=O)CC(c1ccc([N+](=O)[O-])cc1)c1c(O)c2ccccc2oc1=O (configuration not stated),0.279,0.29
O=S(=O)(O)CCS,0.0478,0.565
Cc1cccc(C)c1NC(=O)C(C)N (configuration not stated),0.842,0.486
CC(C)C(=O)Oc1ccc(CO)cc1[C@H](CCN(C(C)C)C(C)C)c1ccccc1 [Fesoterodine fumarate (Toviaz)],0.00662,1.38
CCN[C@H]1C[C@H](C)S(=O)(=O)c2sc(S(N)(=O)=O)cc21 [Dorzolamide HCL],0.422,0.697
CC(C)(C)NC[C@H](O)COc1cccc2c1CCCC2=O,0.401,0.5
Nc1nnc(-c2cccc(Cl)c2Cl)c(N)n1 [Lamotrigine],-0.0077,1.04
CCCSc1nc(N[C@@H]2C[C@H]2c2ccc(F)c(F)c2)c2nnn([C@@H]3C[C@H](OCCO)[C@@H](O)[C@H]3O)c2n1 [Ticagrelor],-0.0296,-0.0335
CC12CC3CC(C)(C1)CC(N)(C3)C2,0.384,0.672
CN1CCC(=C2c3ccccc3CCc3sccc32)CC1 [Pizotifen malate],0.00361,1.4
COCCCN1CCC(NC(=O)c2cc(Cl)c(N)c3c2OCC3)CC1 [Prucalopride],0.256,0.927
CC(=O)OCC(CCn1cnc2cnc(N)nc21)COC(C)=O,0.204,0.667
N[C@H]1C(O)O[C@H](CO)[C@@H](O)[C@@H]1O (some centres not stated),0.468,0.564
OCCOCCN1CCN(C(c2ccccc2)c2ccc(Cl)cc2)CC1 (configuration not stated),-0.0253,0.833
